Experimental data from PubChem BioAssay (NCI).
The panel holds about 83,000 compounds, 20% with a hit somewhere; the sample as a whole holds those more often.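 Method: cells in 96-well plates; compound added at one concentration; 48 h incubation; percent growth measured; values under 10 scored active.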 A number with no mark means an inactive call. Active and inactive are the calls of the source.

Key:
Assay in all cases: NCI-60 one-dose screen, 48 h (100 = growth as untreated, 0 = no growth, -100 = all killed)
Conditions in all cases: 10 µM unless noted
SR leukemia = system: SR leukemia
RPMI-8226 leukemia = system: RPMI-8226 leukemia
OVCAR-8 ovarian = system: OVCAR-8 ovarian
OVCAR-5 ovarian = system: OVCAR-5 ovarian
OVCAR-4 ovarian = system: OVCAR-4 ovarian
SK-OV-3 ovarian = system: SK-OV-3 ovarian
IGROV1 ovarian = system: IGROV1 ovarian
OVCAR-3 ovarian = system: OVCAR-3 ovarian
HS 578T breast = system: HS 578T breast
NCI/ADR-RES ovarian = system: NCI/ADR-RES ovarian
T-47D breast = system: T-47D breast
BT-549 breast = system: BT-549 breast
MDA-MB-435 melanoma = system: MDA-MB-435 melanoma
SW-620 colon = system: SW-620 colon
MCF7 breast = system: MCF7 breast
HCT-116 colon = system: HCT-116 colon
HCC-2998 colon = system: HCC-2998 colon
KM12 colon = system: KM12 colon

SMILES	growth (SR leukemia)	growth (RPMI-8226 leukemia)	growth (OVCAR-8 ovarian)	growth (OVCAR-5 ovarian)	growth (OVCAR-4 ovarian)	growth (SK-OV-3 ovarian)	growth (IGROV1 ovarian)	growth (OVCAR-3 ovarian)	growth (HS 578T breast)	growth (NCI/ADR-RES ovarian)	growth (T-47D breast)	growth (BT-549 breast)	growth (MDA-MB-435 melanoma)	growth (SW-620 colon)	growth (MCF7 breast)	growth (HCT-116 colon)	growth (HCC-2998 colon)	growth (KM12 colon)
O=C1Nc2ccccc2/C1=C/c1cccn1CCCCCCn1c2ccccc2c(=O)c2ccccc21	80.8%	25.3%	47.5%	82.2%	53.8%	87.2%	88%	64.9%	96.3%	71.8%	-3% (active)	63.5%	96.7%	102%	1.03% (active)	70.4%	42.8%	12.8%
CC(=O)CC(=O)c1ccccc1.[Cu+2]	51.8%	97.8%	110%	107%	106%	82.4%	87%	114%	119%	104%	93.2%	114%	105%	103%	75.1%	97.7%	107%	98.2%
CCOC(=O)c1c(C)n2c(=O)cc(C)c3c(OC(C)=O)c(OC(C)=O)cc1c32	17.8%	42.3%	62.2%	99.2%	34.6%	103%	76.9%	6.3% (active)	91.4%	33%	52.7%	80.3%	83.3%	34.8%	62.2%	23.3%	84.4%	86.7%
COCCn1cc(-c2nc(-c3cc4cccnc4n3C)cs2)c2cc(OC)ccc21	31%	41%	48.9%	37.5%	8.84% (active)	50%	28.4%	6.53% (active)	56.8%	45.9%	-15.9% (active)	27%	89.6%	77.1%	2.86% (active)	46.1%	39.6%	6.09% (active)
COc1cccc(-c2nn(-c3ccccc3)cc2-c2ccnc(-c3cccnc3)c2)c1	74.9%	67.7%	105%	95.9%	82.7%	104%	94.8%	96.8%	120%	90.6%	76.9%	98.5%	97.7%	109%	87.1%	85.7%	96.4%	94.7%
O=C1C=CC2(O)OC(c3ccccc3)CC(=O)C2=C1O (stereo unspecified)	56.2%	64.3%	82%	96.4%	79.5%	106%	90.9%	1.12% (active)	102%	86%	83.6%	74%	87.7%	102%	86%	82.9%	101%	15.9%
O=C(/C=C/c1cccc([N+](=O)[O-])c1)c1ccc(Nc2nc(Nc3ccc(F)cc3)nc(Nc3ccc(Cl)cc3)n2)cc1	8.59% (active)	32%	86.3%	62.7%	97.3%	110%	84.4%	104%	106%	83.9%	81.4%	103%	102%	104%	67.1%	97.1%	103%	105%
COc1cc(/C=C2\C(=O)N(CCOc3cc(O)c4c(=O)cc(-c5ccccc5)oc4c3)c3ccccc32)cc(OC)c1O	39%	84.1%	69.9%	103%	82.3%	92.2%	74.4%	55%	45.5%	47.5%	65.4%	51%	-40.2% (active)	22.2%	31%	28.2%	80%	51.2%
O=C(N/N=C/c1ccccc1Cl)c1ccccc1Nc1ccnc(C(F)(F)F)c1	-3.24% (active)	-34.9% (active)	7.58% (active)	6.58% (active)	-1.98% (active)	-8.48% (active)	9.79% (active)	3.44% (active)	19.3%	4.04% (active)	-14.3% (active)	15.7%	14.6%	16.6%	9.9% (active)	13.3%	-20.7% (active)	10.4%
CN(C)c1ccc(/C=N/NC(=O)CSc2nc3sc4c(c3c(=O)n2-c2ccccc2)CCCCC4)cc1	22.7%	76.8%	20.6%	50.7%	19.7%	67.1%	36.5%	12%	23.9%	59.1%	61.5%	71.2%	33.2%	27.2%	35%	7.89% (active)	39.4%	38.5%
CNC(=O)c1cc(Oc2ccc3nc(NC(=O)c4cc(C(F)(F)F)cc(C(F)(F)F)c4)sc3c2)ccn1	12.5%	9.36% (active)	20.8%	51.6%	15.8%	-2.45% (active)	30.9%	12%	32.1%	12.9%	0.372% (active)	11.4%	12.1%	40.2%	9.82% (active)	12.4%	35.2%	15.5%
COc1ccc(C2CC(=O)Oc3c(OC)c4c(c(OC)c32)OCO4)cc1 (stereo unspecified)	61.8%	89.4%	98.2%	92.2%	106%	92%	92.7%	109%	93.7%	92.4%	103%	87.6%	56.8%	89.7%	92.7%	96.9%	97%	88.1%
CN1CCN(Cc2ccc(NC(=O)c3cncc(C#Cc4cnc(N)c5ncccc45)c3)cc2Cl)CC1	-1.93% (active)	73.1%	101%	95.1%	104%	109%	110%	116%	80.1%	74.9%	121%	105%	94.2%	2.96% (active)	65.6%	14.6%	106%	23%
O=C1OCC2=C1C(c1cccc(F)c1)c1cc3c(cc1N2CCO)CCC3 (stereo unspecified)	12.3%	23.3%	13.5%	36.2%	48.8%	32.8%	23.5%	-24.9% (active)	41.2%	13.3%	52.6%	39.5%	-36.9% (active)	26.3%	19.7%	10.5%	7.85% (active)	13.4%
CC1=C([Se]CC(OC(=O)[C@@H](CO)NC(=O)OC(C)(C)C)C(=O)NCCCCCC(=O)OCc2ccccc2)C(=O)c2ccccc2C1=O (stereo partly specified)	-4.61% (active)	-28.9% (active)	-82.4% (active)	-70.5% (active)	-98.1% (active)	-60.1% (active)	-93.9% (active)	-82.1% (active)	2.05% (active)	-76.6% (active)	-94.3% (active)	-98.6% (active)	-83.3% (active)	-42% (active)	-44.7% (active)	-88.9% (active)	-92.5% (active)	-52.7% (active)
CN(C)CCCN(CCC1CCCCC1)CCC1CCCCC1	-35.3% (active)	23.8%	81.1%	83.3%	71.2%	97%	39.7%	34.6%	58.1%	74.4%	-37.6% (active)	86%	-33.2% (active)	40.6%	-24.1% (active)	29%	-88.1% (active)	12%
C=CCn1c(SCC(=O)Nc2ccc(C(=O)/C=C/c3cc(OC)c(OC)c(OC)c3)cc2)nnc1-c1cc(-c2ccc(S(N)(=O)=O)cc2)nc2ccccc12	28.1%	4.9% (active)	57.2%	123%	83.7%	111%	80.4%	81.1%	108%	103%	81.1%	75.2%	80.2%	76.8%	26.5%	17.2%	105%	59.8%
